Consider 40 molecules from PubChem BioAssay (NCATS).

Results filed as inconclusive are left out. Entries that show only a call come without a potency. Values without a mark were called inactive. Calls of active or inactive are those of the source. Calls come from the whole dose curve; as a rule, active = well fitted inhibition curve with a large enough effect; inconclusive = small, poorly fitted or top-dose-only effect; inactive = flat fitted curve, though single readings scatter. Residues, ends and D or L forms follow the SMILES beside them. *: point of attachment. Cbz = O=C(OCc1ccccc1)*

Glutathione peroxidase 1 (Homo sapiens), sequence (P07203 whole entry, looked up): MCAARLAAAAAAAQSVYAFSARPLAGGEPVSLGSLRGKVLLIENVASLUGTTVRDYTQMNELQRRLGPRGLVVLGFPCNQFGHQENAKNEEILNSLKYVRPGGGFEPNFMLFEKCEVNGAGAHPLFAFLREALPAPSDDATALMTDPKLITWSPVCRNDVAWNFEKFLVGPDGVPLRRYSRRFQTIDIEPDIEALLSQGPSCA

The test concerns the target Glutathione peroxidase 1 (Homo sapiens) (UniProt P07203). The experiment in a line: Primary qHTS Assay for Inhibitors of Recombinant Selenoprotein Glutathione Peroxidase 1 (GPX1) (AID 1845191). Note: nearly all actives have a fitted effect of over 65% in size. Particulars: recombinant GPX1, GR-coupled NADPH fluorescence, 15 min; series mostly up to 48.8 µM; activity, negative = inhibition: at the top concentration. From the text: Assay Provider: Elias S.J. Arner MD PhD.
Department of Medical Biochemistry and Biophysics
Karolinska Institutet, Solna, Stockholm, Sweden
Selenoprotein glutathione peroxidases (GPX), like the ubiquitously expressed GPX1 and the ferroptosis modulator GPX4, enact their antioxidant activities by reducing hydroperoxides using glutathione. […] GPX1 and GPX4 inhibitors have thus shown promise as anti-cancer agents. Existing inhibitors are often promiscuous, or modulate GPX activity only indirectly, so novel direct inhibitors identified through screening against GPX1 and GPX4 could be valuable. Here, we developed optimized glutathione reductase (GR)-coupled GPX assays for the biochemical high-throughput screen (HTS) of almost 12,000 compounds with known mechanisms of action. Initial hits were triaged using a GR counter-screen, assessed for isoform specificity using a separate GPX2 assay, and were assessed for general selenocysteine-targeting activity using a thioredoxin reductase (TXNRD1) assay. With this suite of assays, we identified novel GPX1/GPX2- and GPX4-specific inhibitors and can here present a validated pipeline for future discovery research for selenoprotein-targeting agents.
SEQUENCE No. (e.g., 1, 2, 3, etc.); […] (e.g., Cells, Incubation, Reagent, etc.); VALUE; DESCRIPTION.
1; Reagent 1; 3 uL; GPx1 enzyme or no enzyme control in 1536-well, black, solid Greiner assay plate.
2; Compound; 25 nL; Kalypsis pin tool (Wako USA) equipped with a 1536-well pin head.
3; Incubation; 30 min; room temperature.
4; Reagent 2; 1 uL; 10 nM GPX1, 1 mM GSH, 0.5 mM CHP, 0.5 mM NADPH, 100 nM GR, 0.01% BSA substrate
5; Detection; Fluorescence; ViewLux microplate reader, excitation 340 nm and emission 450 nm.
6; Incubation; 15 min; room temperature.
7; Detection; Fluorescence; ViewLux microplate reader, excitation 340 nm and emission 450 nm.
NOTES (numbers refer to Sequence numbers above)
1. 3 uL of 16.66 nM GPX1 and 0.016% BSA in assay buffer (50 mM Tris-HCl, 2 mM EDTA (pH 7.5), 150 mM NaCl) was added to columns 3-48 of 1536-well assay plates using a BioRAPTR Flying Reagent Dispenser (Let's Go Robotics (LGR), Carlsbad, CA). A no-enzyme control (0.01% BSA in TES assay buffer) was added to columns 1-2.
2. 25 nL of test compounds and DMSO controls were added to each well with a pin tool (Kalypsys).
3. The assay plates were incubated for 30 minutes at room temperature.
4. 1 uL of master mix (500 nM glutathione reductase (GR), 5 mM reduced glutathione (GSH), 2.5 mM NADPH in assay buffer) was added. 1 uL of cumene hydroperoxide (CHP) ([2.5 mM] in 50% EtOH) was then added within 5 minutes to initiate the reaction. Final concentrations were: 10 nM GPX1, 1 mM GSH, 0.5 mM CHP, 0.5 mM NADPH, 100 nM GR, 0.01% BSA.
5. Initial fluorescence readout (t=0) at 340/450 nm was measured using a ViewLux multimodal detector (PerkinElmer, Waltham, MA).
7. Endpoint fluorescence readout (t=15) at 340/450 nm was measured 15 min after room temperature incubation.
(In general: qHTS replaces the single test concentration by a dilution series.)
Turning to `Nc1cccc2c1C(=O)N(C1CCC(=O)NC1=O)C2=O` (stereo not given), the Potency entry was “inactive”.

For `CCS(=O)(=O)Nc1ccc2[nH]c(O)c(C(=Nc3ccc(CN4CCCCC4)cc3)c3ccccc3)c2c1`, the “activity, negative = inhibition” value was -10%.

Take `CC(N[C@H]1CCCC[C@H]1NC(=O)c1ccc(Cl)cc1)c1cccc2ccccc12` (stereo not given in full): the outcome was inactive.

Take `C#CCC(Cc1cnc2nc(N)nc(N)c2n1)c1ccc(C(=O)N[C@@H](CCC(=O)O)C(=O)O)cc1` (stereo not given in full): the “activity, negative = inhibition” value is 1.53%.

In the case of `Cc1cncc2cccc(S(=O)(=O)N3CCCN(C(=O)CN)C[C@@H]3C)c12`, the result was inactive.

With `Cn1cnc(=N)c2[nH]cnc21`, the “activity, negative = inhibition” value is 0.589% [at 98.3 µM].

`NC[C@H]1O[C@H](O[C@H]2[C@@H](O)[C@@H](O[C@H]3O[C@H](CO)[C@@H](O)[C@H](N)[C@@H]3O)[C@H](N)C[C@@H]2N)[C@H](N)C[C@H]1O`: the outcome was “inactive [at 9.52 µM]”.

For `CCn1c(=O)c2c(nc(C=Cc3ccc(OC)c(OC)c3)n2C)n(CC)c1=O`, the “activity, negative = inhibition” value was -29.1%.

For the molecule `O=c1c(O)c(-c2ccc(O)c(O)c2)oc2cc(O)ccc12`, the result was inactive.

As to `C[C@H](NC(=O)[C@@H](O)c1cc(F)cc(F)c1)C(=O)N[C@@H]1C(=O)N(C)c2ccccc2-c2ccccc21`, the “activity, negative = inhibition” value is -19.3%.

For the molecule `CN(C)c1ccc2cc(C(=O)N[C@@H](CCCN=C(N)CCl)C(=O)NCc3ccccc3)ccc2c1`, the “activity, negative = inhibition” value is -18.2%.

Consider `c1ccc2c(Oc3nc(Nc4ccc(N5CCOCC5)cc4)c4ncn(C5CCCCC5)c4n3)cccc2c1`, for which the Potency result was “inactive”.

Consider `CC(C)C[C@@H](C=O)NC(=O)[C@H](CC(C)C)NC(=O)[C@H](CC(C)C)NC(=O)OCc1ccccc1` (Cbz-Leu-Leu-Leu-aldehyde), for which the outcome was inactive.

On to `NC1=N[C@H]2[C@H](CS[C@H]2CCCCC(=O)O)N1`, for which the “outcome” value is “inactive [at 27.7 µM]”.

Take `CC(=O)OC[C@@H]1O[C@@H](n2ccc(=O)[nH]c2=O)[C@H](OC(C)=O)[C@H]1OC(C)=O`: the result was inactive.

In the case of `C[C@H](NC(=O)Cc1cc(F)cc(F)c1)C(=O)N[C@H](C(=O)OC(C)(C)C)c1ccccc1`, the outcome was inactive.

As to `COc1cccc2c1C(=O)c1c(O)c3c(c(O)c1C2=O)C[C@@](O)(C(=O)CO)C[C@@H]3O[C@H]1C[C@H](N)[C@H](OC2CCCCO2)[C@H](C)O1` (stereo not given in full), the “activity, negative = inhibition” value is -6.37%.

As for `COC1=C(OC)C(=O)C(CC=C(C)CCC=C(C)CCC=C(C)CCC=C(C)CCC=C(C)CCC=C(C)CCC=C(C)CCC=C(C)CCC=C(C)CCC=C(C)C)=C(C)C1=O`, the activity, negative = inhibition was 1.94% [at 4.49 µM].

Consider `C[C@](Cc1c[nH]c2ccccc12)(NC(=O)OC1C2CC3CC(C2)CC1C3)C(=O)NC[C@H](NC(=O)CCC(=O)O)c1ccccc1` (stereo not given in full), for which the result was inactive.

For the molecule `N#CNC(=NCCCCCCOc1ccc(Cl)cc1)Nc1ccncc1`, the “activity, negative = inhibition” value was -0.166%.

In the case of `Oc1cc2c(cc1O)C1c3ccc(O)c(O)c3OCC1(O)C2` (stereo not given), the result was inactive.

In the case of `CN(C)CC(=O)N1CCC(c2ccc(NC(=O)c3ncc(C#N)[nH]3)c(C3=CCCCC3)c2)CC1`, the Potency entry was “inactive”.

As to `O=C(O)CCCCCC(=O)NN=C1CCCC1`, the result was inactive.

`COc1ccc(Nc2cc(-c3cnc(N)nc3)nc(N3CCOCC3)n2)cn1`: the result was inactive.

For `c1cc(N[C@@H]2CCNC2)nc(-c2cnc3ccc(-c4cn[nH]c4)cn23)c1`, the result was inactive.

As for `C[N+]1(C)[C@@H]2C[C@@H](OC(=O)C(O)(c3cccs3)c3cccs3)C[C@H]1[C@@H]1O[C@@H]12`, the “activity, negative = inhibition” value is -15.9%.

For `Cc1coc2c1C(=O)C(=O)c1c-2ccc2c(C)cccc12`, the outcome was inactive.

Consider `CCN(CC)CCCCNc1ncc2c(n1)N(C)C(=O)N(c1c(Cl)c(OC)cc(OC)c1Cl)C2`, for which the outcome was inactive.

Consider `Cc1ccc(-n2[nH]c(C)c(N=Nc3cccc(-c4cccc(C(=O)O)c4)c3O)c2=O)cc1C`, for which the Potency entry is “inactive”.

On to `Nc1nc(N)c2nc(-c3cccc(O)c3)c(-c3cccc(O)c3)nc2n1`, for which the result was inactive.

Consider `O=C(Nc1ccc(Oc2ccnc3[nH]ccc23)c(F)c1)c1cccn(-c2ccc(F)cc2)c1=O`, for which the outcome was inactive.

On to `CCc1ccc(C(=O)Nc2cc(CN3CCN(C)CC3)cc(C(F)(F)F)c2)cc1C#Cc1cnc2ccnn2c1`, for which the Potency result was “inactive”.

Take `CC(C)[C@H](CO)Nc1nc(Nc2cccc(Cl)c2)c2ncn(C(C)C)c2n1`: the result was inactive.

For the molecule `CCCCCCCCCCCCCCCC(=O)OC[C@@H](NC(=O)C(Cl)Cl)[C@H](O)c1ccc([N+](=O)[O-])cc1`, the “activity, negative = inhibition” value was -18.1%.

With `CN1C(C(=O)Nc2ccccn2)=C(O)c2sc(Cl)cc2S1(=O)=O`, the Potency entry was “inactive”.

`C=Cc1c(C)c2cc3nc(cc4[nH]c(cc5nc(cc1[nH]2)C(C)=C5CCC(=O)O)c(CCC(=O)OC)c4C)[C@@]1(C)C3=CC=C(C(=O)OC)[C@H]1C(=O)OC`: the Potency result was “inactive”.

As to `CCNC(=O)c1cc2c(-c3cc(OCCN4CCCC4)c(Cl)cc3Cl)nc(N)nc2s1`, the “activity, negative = inhibition” value was -7.71% [at 27.7 µM].

With `Nc1nc(=O)n([C@H]2C[C@H](O)[C@@H](CO)O2)cc1F`, the result was inactive.

On to `O=C1NCCc2[nH]c(-c3ccncc3)cc21`, for which the result was inactive.

On to `COc1cc([C@@H]2c3cc4c(cc3[C@H](O)[C@H]3COC(=O)[C@@H]23)OCO4)cc(OC)c1OC`, for which the result was inactive.
